Activity calls are given as the source filed them. Unless noted, the rule behind the calls is not given here.

This is an account of results in PubChem BioAssay.

Assay [1] in a line: anti-His antibody binders, primary screen, artefact control for SMM control protein annotation, biochemical, small-molecule microarray, 635 nm fluorescence (AID 1128).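 Note: score merges feature fluorescence with signal-to-noise for each printed compound spot.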 The settings on record: anti-His Alexa647 antibody binding, higher = more signal.
Assay [2] deals with Human papillomavirus type 1a E7 protein (residues 1-88). In words: HPV1a E7 small-molecule binders, primary screen, biochemical, small-molecule microarray, residues 1-88, 635 nm (AID 1129). The settings on record: small-molecule microarray binding, fluorescence 635 nm; higher = more signal.
Assay [3] deals with Focal adhesion kinase 1 (Homo sapiens) (UniProt Q05397). Description: small-molecule microarray binders of FAK, primary screen, biochemical, 635/667 nm fluorescence, BSA, DTT (AID 1130).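 Note: composite of spot emission at 667 nm and signal to noise over triplicate slides.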 The settings on record: PTK2 binding, 635 nm fluorescence, higher = more signal.
Assay [4] deals with Fibrinogen (Alexa647-labelled). In words: fibrinogen binders on compound microarrays, profiling panel, artefact control for SMM control-protein annotation, biochemical, small-molecule microarray, 635/667 nm fluorescence (AID 1131).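 Note: z-score merges 667 nm fluorescence with per-spot signal-to-noise over triplicate slides.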 The settings on record: fibrinogen-A647 binding fluorescence, higher = more signal.
The target of assay [5] is Follistatin (Homo sapiens) (UniProt P19883). Description: follistatin binders on small-molecule microarrays, primary screen, biochemical, small-molecule microarray, 635/667 nm fluorescence (AID 1132). The settings on record: FST binding, 635 nm fluorescence, higher = more signal.
The target in assay [6] is Fibroblast growth factor 2 (Homo sapiens) (UniProt P09038). Description: FGF2 binders on small-molecule microarrays, primary screen, biochemical, small-molecule microarray, 635/667 nm fluorescence (AID 1133). The settings on record: small-molecule microarray binding, FGF2, fluorescence 635/667; higher = more signal.
A short description of assay [7]: mitochondrial membrane potential change in A549 cells, profiling panel, cell-based, JC-1 fluorescence, basal, 24 h, 100 nL (AID 1138).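 Note: A549 lung adenocarcinoma cells under basal conditions with no added stimulus; test concentration not given here.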 The settings on record: higher = more signal.
In another assay the test system is Lefty1. In words: Lefty1 binders on small-molecule microarrays, primary screen, biochemical, small-molecule microarray, 635/667 nm fluorescence (AID 1139). The settings on record: small-molecule microarray binding, fluorescence 635/667; higher = more signal.
Assay [8] has as its system wheat germ agglutinin (Triticum aestivum), Alexa647-labelled. Description: wheat germ agglutinin binders on compound microarrays, profiling panel, artefact control for SMM control-protein annotation, biochemical, small-molecule microarray, 635/667 nm fluorescence (AID 1140).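 Note: score merges 667 nm feature emission with signal to noise over triplicate slides.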 The settings on record: WGA-A647 binding, 635 nm fluorescence, higher = more signal.
Assay [9] deals with Luciferin 4-monooxygenase (Photinus pyralis) (UniProt P08659). In words: firefly luciferase enzyme inhibitors, primary screen, biochemical, luminescence, purified enzyme, 2006 set (AID 1141).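 Note: cell-free assay with purified firefly luciferase at 100 ng per well in PBS; test concentration not given here.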 The settings on record: SteadyGlo luminescence, 30 min, higher = more signal, called active from +8 up or from −8 down.
Assay [10] deals with Wnt5a (protein binding on small-molecule microarray). In words: Wnt5a binders on small-molecule microarray, primary screen, biophysical, 635/667 nm fluorescence (AID 1142).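 Note: fluorescence read at 667 nm with signal to noise per printed feature.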 The settings on record: 635 nm fluorescence, higher = more signal.
Assay [11] can be described thus: cell viability in Huh7 cells, primary screen, cytotoxicity control for HCV replication inhibitor project, CellTiter-Glo luminescence, basal, 48 h (AID 1143).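 Note: Huh7 hepatoma cells carrying a hepatitis C replication reporter with no stimulus; test concentration not given here.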 The settings on record: Huh7 HCV replicon, higher = more signal, called active from +8 up or from −8 down. On the technique in general: ATP-based viability assays read luminescence as a measure of living cells.

Assay [12] in a line: P. aeruginosa biofilm formation inhibitors, primary screen, PAO1 strain, BacTiter-Glo luminescence, LB-PBS (AID 1144). The settings on record: 12 h, higher = more signal.
Assay [13] is described as follows: CREB reporter modulators without forskolin, primary screen, cell-based, PC12, CRE-LacZ reporter, unstimulated (AID 1145). The settings on record: no forskolin, luminescence, 4.5 h, higher = more signal, called active from +8 up or from −8 down.
Assay [14] in a line: CREB reporter modulators under forskolin, primary screen, cell-based, PC12, CRE-LacZ reporter, forskolin-stimulated (AID 1146).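 Note: PC12 cells with 6xCRE LacZ reporter stimulated by forskolin 10 µM; beta-galactosidase reporter signal reflecting CREB driven transcription.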 The settings on record: luminescence, 4.5 h, higher = more signal, called active from +8 up or from −8 down.
For assay [15], the target named is Streptavidin (Streptomyces avidinii) (UniProt P22629). Description: streptavidin binders on small-molecule microarray, primary screen, artefact control for SMM compound annotation, biophysical, 635/667 nm fluorescence (AID 1147).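 Note: signal reflects streptavidin binding to arrayed compounds as a control protein.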 The settings on record: streptavidin binding, higher = more signal.
A short description of assay [16]: small-molecule binders of probe aInhba, primary screen, biochemical, small-molecule microarray, 635/667 nm fluorescence (AID 1148).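 Note: score merges 667nm spot fluorescence with signal-to-noise for antibody binding to printed compounds.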 The settings on record: higher = more signal.
In assay [17] the target is Torsin-1A (Homo sapiens) (UniProt O14656). In words: torsin A binders from cell lysate, primary screen, small-molecule microarray, wild-type, 635/667 nm (AID 1149). The settings on record: COS7 hTOR1A-WT lysate, 635 nm fluorescence, higher = more signal.
For assay [18] the target is unchanged. Description: small-molecule binders of mutant TOR1A in lysate, primary screen, cell lysate, small-molecule microarray, COS7 lysate, 635/667 nm fluorescence (AID 1150).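 Note: score pools 667 nm emission and signal to noise measuring lysate protein binding.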 The settings on record: COS7 hTOR1A mutant lysate, 635 nm fluorescence, higher = more signal.
Assay [19] concerns Sonic hedgehog protein (Shh). In words: small-molecule binders of Shh protein, primary screen, biochemical, small-molecule microarray, 635/667 nm fluorescence (AID 1151).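 Note: Shh protein binding to compounds spotted on small-molecule microarray slides; score combines spot fluorescence intensity with signal-to-noise across triplicate slides.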 The settings on record: small-molecule microarray binding, 635 nm fluorescence; higher = more signal.

Follistatin (Homo sapiens), sequence (P19883 whole entry, looked up): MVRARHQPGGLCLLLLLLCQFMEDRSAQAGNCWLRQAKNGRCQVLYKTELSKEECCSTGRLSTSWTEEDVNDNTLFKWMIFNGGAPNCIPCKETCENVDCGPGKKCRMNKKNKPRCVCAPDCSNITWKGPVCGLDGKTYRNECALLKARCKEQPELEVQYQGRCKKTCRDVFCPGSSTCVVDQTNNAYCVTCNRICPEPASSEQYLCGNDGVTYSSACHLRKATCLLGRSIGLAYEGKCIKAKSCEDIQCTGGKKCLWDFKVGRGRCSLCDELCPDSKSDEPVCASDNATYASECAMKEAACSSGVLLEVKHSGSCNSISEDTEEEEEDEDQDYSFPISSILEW
Luciferin 4-monooxygenase (Photinus pyralis), sequence (P08659 whole entry, looked up): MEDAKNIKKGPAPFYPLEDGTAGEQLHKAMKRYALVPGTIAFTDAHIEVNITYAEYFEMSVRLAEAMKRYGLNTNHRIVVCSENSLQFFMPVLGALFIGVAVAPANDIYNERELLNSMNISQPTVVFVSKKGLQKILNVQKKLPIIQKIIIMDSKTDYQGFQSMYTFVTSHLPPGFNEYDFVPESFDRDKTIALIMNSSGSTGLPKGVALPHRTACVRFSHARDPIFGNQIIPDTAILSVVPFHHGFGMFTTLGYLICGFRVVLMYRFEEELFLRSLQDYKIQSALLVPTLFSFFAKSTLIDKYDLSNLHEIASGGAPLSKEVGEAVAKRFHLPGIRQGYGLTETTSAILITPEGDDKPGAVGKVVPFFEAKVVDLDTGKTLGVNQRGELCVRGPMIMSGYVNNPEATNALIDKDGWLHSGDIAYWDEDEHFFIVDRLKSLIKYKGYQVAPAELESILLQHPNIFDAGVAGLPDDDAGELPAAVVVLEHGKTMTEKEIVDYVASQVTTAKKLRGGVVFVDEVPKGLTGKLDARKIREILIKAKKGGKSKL
Fibroblast growth factor 2 (Homo sapiens), sequence (P09038 whole entry, looked up): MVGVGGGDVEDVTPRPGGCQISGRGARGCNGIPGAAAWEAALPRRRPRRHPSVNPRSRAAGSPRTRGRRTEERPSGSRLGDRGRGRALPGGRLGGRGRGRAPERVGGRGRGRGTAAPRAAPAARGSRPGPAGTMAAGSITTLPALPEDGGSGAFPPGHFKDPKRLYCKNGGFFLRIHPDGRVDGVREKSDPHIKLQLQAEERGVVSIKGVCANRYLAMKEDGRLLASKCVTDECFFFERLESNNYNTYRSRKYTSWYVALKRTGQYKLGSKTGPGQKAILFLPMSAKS
Streptavidin (Streptomyces avidinii), sequence (P22629 whole entry, looked up): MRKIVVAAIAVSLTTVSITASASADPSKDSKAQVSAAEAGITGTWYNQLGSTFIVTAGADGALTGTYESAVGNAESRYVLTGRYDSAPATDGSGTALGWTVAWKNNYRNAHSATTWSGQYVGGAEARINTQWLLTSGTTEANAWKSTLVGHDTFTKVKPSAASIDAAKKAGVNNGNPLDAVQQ
Focal adhesion kinase 1 (Homo sapiens), sequence (Q05397 whole entry, looked up): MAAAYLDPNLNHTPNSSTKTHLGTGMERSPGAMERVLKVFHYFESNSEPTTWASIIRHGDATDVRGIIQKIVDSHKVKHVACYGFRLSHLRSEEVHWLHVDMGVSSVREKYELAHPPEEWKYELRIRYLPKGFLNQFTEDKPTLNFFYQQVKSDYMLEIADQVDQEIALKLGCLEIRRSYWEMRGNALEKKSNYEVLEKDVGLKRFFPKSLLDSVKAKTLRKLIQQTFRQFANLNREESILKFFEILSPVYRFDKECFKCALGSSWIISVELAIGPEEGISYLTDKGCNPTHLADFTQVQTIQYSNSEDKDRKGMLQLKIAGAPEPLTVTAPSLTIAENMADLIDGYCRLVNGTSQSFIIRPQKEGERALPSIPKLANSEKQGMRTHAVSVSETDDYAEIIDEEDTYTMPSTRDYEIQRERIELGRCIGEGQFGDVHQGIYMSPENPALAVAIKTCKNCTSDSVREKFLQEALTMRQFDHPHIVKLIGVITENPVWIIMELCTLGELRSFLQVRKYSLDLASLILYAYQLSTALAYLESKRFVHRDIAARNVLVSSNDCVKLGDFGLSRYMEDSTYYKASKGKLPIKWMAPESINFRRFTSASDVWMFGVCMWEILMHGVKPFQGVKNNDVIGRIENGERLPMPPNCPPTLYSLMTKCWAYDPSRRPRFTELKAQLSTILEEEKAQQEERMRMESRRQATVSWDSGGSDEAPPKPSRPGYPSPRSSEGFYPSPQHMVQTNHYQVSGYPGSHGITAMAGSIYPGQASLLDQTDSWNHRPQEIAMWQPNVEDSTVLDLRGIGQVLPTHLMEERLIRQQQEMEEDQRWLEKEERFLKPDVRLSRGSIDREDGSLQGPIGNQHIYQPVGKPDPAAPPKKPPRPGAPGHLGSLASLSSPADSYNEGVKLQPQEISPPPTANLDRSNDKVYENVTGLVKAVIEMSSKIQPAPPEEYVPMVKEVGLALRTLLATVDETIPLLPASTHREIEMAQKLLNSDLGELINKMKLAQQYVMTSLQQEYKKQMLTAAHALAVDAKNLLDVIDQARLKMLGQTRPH
Torsin-1A (Homo sapiens), sequence (O14656 whole entry, looked up): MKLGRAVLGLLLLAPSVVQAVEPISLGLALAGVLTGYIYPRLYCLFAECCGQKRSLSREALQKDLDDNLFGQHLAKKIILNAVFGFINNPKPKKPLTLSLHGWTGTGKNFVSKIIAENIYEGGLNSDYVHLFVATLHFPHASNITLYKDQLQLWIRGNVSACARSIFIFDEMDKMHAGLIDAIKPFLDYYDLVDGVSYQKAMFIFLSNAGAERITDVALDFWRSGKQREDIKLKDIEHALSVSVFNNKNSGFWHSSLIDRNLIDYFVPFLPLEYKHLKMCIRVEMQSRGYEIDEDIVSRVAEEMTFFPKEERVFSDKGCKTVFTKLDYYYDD

As for `COc1ccc(NC(=O)O[C@H]2[C@H](OC(=O)c3cc4ccccc4[nH]3)[C@@H](OC(=O)c3cc4ccccc4[nH]3)[C@@H](OC)O[C@@H]2CO)cc1`, the composite z-score in assay [1] is 1.23; in assay [2] it was 0.359; in assay [3] it was 0.448; in assay [4], 0.662; in assay [5] it was 0.752; in assay [6], 1.38. Besides, the composite z-score in the assay with Lefty1 is 0.194; in assay [8], 0.566; in [10], 0.147; in assay [15] it was -0.342; in assay [16], -0.0044; in the assay with Torsin-1A (Homo sapiens) [17], -0.0863. The composite z-score in the assay with Torsin-1A (Homo sapiens) [18] came to 0.291; in assay [19] it was 0.593. Further, the z-score was 0.816 in [7]; -2.09 (inactive) in assay [9]; -4.18 (inactive) in assay [11]; -1.65 (inactive) in assay [12]; 1.84 (inactive) in [13]; -1.1 (inactive) in assay [14].

On to `O=C1O[C@@H](c2ccccc2)[C@@H](c2ccccc2)N2[C@@H](c3ccc(OCCO)cc3)[C@]3(C(=O)Nc4ccc(C#CCCO)cc43)[C@@H](C(=O)NC[C@H](O)c3ccccc3)[C@H]12`, for which the composite z-score in [1] was determined as 0.797; in assay [2], 1.17; in assay [3] it was 0.947; in assay [4], 0.668; in assay [5] it was 1.34; in assay [6] it was 1.01. The composite z-score in the assay on Lefty1 is 0.958; in assay [8], 0.356; in assay [10], 0.425; in assay [15], 0.477; in assay [16] it was 0.288; in the assay with Torsin-1A (Homo sapiens) [17], 0.458. Also, the composite z-score with Torsin-1A (Homo sapiens) [18] was 0.652; in [19], 1.88. Moreover, the z-score was 0.225 in assay [7]; -1.15 (inactive) in assay [9]; -0.673 (inactive) in [11]; -0.703 (inactive) in assay [12]; -0.141 (inactive) in assay [13]; 0.119 (inactive) in assay [14].

For `COC(=O)[C@@]1(Cc2ccc(F)cc2)[C@H]2c3cc(C(=O)N(C)C)n(Cc4cc(C)n(C)n4)c3C[C@H]2CN1C(=O)c1ccccc1`, the composite z-score in [1] is 2.76; in assay [2], 1.2; in [3], 0.646; in assay [4], 0.795; in assay [5], 0.577; in assay [6], -0.237. The composite z-score in the assay on Lefty1 was -0.574; in [8], 0.537; in assay [10], 0.692; in [15], 0.678; in [16], 0.302; in the assay with Torsin-1A (Homo sapiens) [17] it was 0.149. Further, the composite z-score with Torsin-1A (Homo sapiens) [18] worked out at 0.0322; in assay [19], 0.303. Further, the z-score in [7] is -0.013; in assay [9], 0.272 (inactive); in assay [11], -0.617 (inactive); in assay [12], -0.0119 (inactive); in assay [13], 0.779 (inactive); in assay [14] it was 0.455 (inactive).

Turning to `NCCCCCCNC(=O)[C@H]1C[C@H]2C(=O)N[C@@H](Cc3ccccc3)C(=O)N2[C@H]1c1cccc(OCCO)c1`, the composite z-score in assay [1] is 0.786; in assay [2] it was 0.248; in assay [3] it was 0.376; in assay [4] it was 0.72; in [5] it was 1.08; in [6], -0.044. Moreover, the composite z-score in the assay with Lefty1 is 0.0358; in assay [8], 0.961; in assay [10] it was -0.0371; in assay [15], 1.09; in assay [16], -0.128; in the assay with Torsin-1A (Homo sapiens) [17] it was 1.24. Also, the composite z-score came out at 0.916 with Torsin-1A (Homo sapiens) [18] and 0.16 in assay [19]. Also, the z-score in [7] was 0.481; in assay [9], 0.0326 (inactive); in assay [11], 0.173 (inactive); in assay [12], -0.687 (inactive); in assay [13], -0.545 (inactive); in [14] it was -0.711 (inactive).
